Assay results taken from the supplement of paper PMC6555819.

Key:
Assay in all cases: PBM binding z-score (relative to random genomic background probes); higher = stronger binding; sequences stand for … in GC…GCGATTGACAGCGTAGAATGAAGG
[1] = test system: FXR:RXRa (NR concentration 270 nM, RXRa partner concentration 90 nM)
How it was run: (§1)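 Ligand-free nuclear receptor dimers were applied to custom Agilent 4×180K protein-binding microarrays whose double-stranded probes carried direct-repeat seeds, single-nucleotide variants, half-site ablations and random human genomic background sequences in 34-nt variable regions. Incubation lasted 1 h. Binding z-scores were computed against the random background probes from regression-normalized fluorescence.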

[2] = test system: LXRa:RXRa (NR concentration 270 nM, RXRa partner concentration 90 nM)
How it was run: as §1

[3] = test system: LXRa homodimer (NR concentration 270 nM)
How it was run: as §1

[4] = test system: LXRb:RXRa (NR concentration 270 nM, RXRa partner concentration 90 nM)
How it was run: as §1

[5] = test system: LXRb homodimer (NR concentration 270 nM)
How it was run: as §1

[6] = test system: PPARa:RXRa (NR concentration 270 nM, RXRa partner concentration 90 nM)
How it was run: as §1

[7] = test system: PPARg:RXRa (NR concentration 180 nM, RXRa partner concentration 90 nM)
How it was run: as §1

[8] = test system: PPARg:RXRa 270nM:90nM, anti-RXR (NR concentration 270 nM, RXRa partner concentration 90 nM)
How it was run: as §1

[9] = test system: PPARg:RXRa 30nM:10nM, anti-RXR (NR concentration 30 nM, RXRa partner concentration 10 nM)
How it was run: as §1

[10] = test system: PPARg:RXRa 90nM:30nM, anti-RXR (NR concentration 90 nM, RXRa partner concentration 30 nM)
How it was run: as §1

[11] = test system: PPARg:RXRa DBDmut IVT, anti-RXR (DBD mutation: RXRa K156A/R161A, NR concentration 270 nM, RXRa partner concentration 90 nM)
How it was run: as §1

[12] = test system: PPARg:RXRa IVT, anti-PPARg (NR concentration 270 nM, RXRa partner concentration 90 nM)
How it was run: as §1

[13] = test system: PPARg DBDmut IVT, anti-PPARg (DBD mutation: PPARg1 K132A/R137A, NR concentration 270 nM)
How it was run: as §1

[14] = test system: PPARg homodimer (NR concentration 180 nM)
How it was run: as §1

[15] = test system: PXR:RXRa (NR concentration 270 nM, RXRa partner concentration 90 nM)
How it was run: as §1

[16] = test system: PXR homodimer (NR concentration 270 nM)
How it was run: as §1

[17] = test system: RARa:RXR (NR concentration 270 nM, RXRa partner concentration 90 nM)
How it was run: as §1

[18] = test system: RARa homodimer (NR concentration 270 nM)
How it was run: as §1

[19] = test system: RARb:RXRa (NR concentration 270 nM, RXRa partner concentration 90 nM)
How it was run: as §1

Row | Sequence | PBM binding z-score [1] | PBM binding z-score [2] | PBM binding z-score [3] | PBM binding z-score [4] | PBM binding z-score [5] | PBM binding z-score [6] | PBM binding z-score [7] | PBM binding z-score [8] | PBM binding z-score [9] | PBM binding z-score [10] | PBM binding z-score [11] | PBM binding z-score [12] | PBM binding z-score [13] | PBM binding z-score [14] | PBM binding z-score [15] | PBM binding z-score [16] | PBM binding z-score [17] | PBM binding z-score [18] | PBM binding z-score [19]
1 | CGAAGTAGGTCAAAGGACAGTGAAAGGCGACGTA | 4.62 | 3.33 | 0.269 | 2.23 | -0.098 | 5.66 | 10.5 | 8.99 | 8.23 | 9.73 | 8.31 | 8.72 | 4.59 | 2.49 | 1.66 | 0.0557 | 2.53 | 0.312 | 3.93
2 | ATATGTAGTTTAGGGTCATTCAGAAAGTAGGGAA | 5.21 | 4.46 | 1.76 | 4.87 | 2.03 | 5.14 | 3.26 | 3.61 | 1.72 | 2.87 | 1.43 | 2.8 | 1.5 | 2.89 | 4.68 | 1.83 | 5.48 | 1.75 | 3.42
3 | CGAACTAGGTCTCCAGGACAGTGAAGAGGTTGGA | -0.128 | -0.769 | -0.494 | -0.832 | -1.01 | 0.539 | 0.908 | 0.999 | -0.187 | 0.153 | 4.77 | 4.03 | -0.626 | 0.0186 | -0.409 | -0.39 | -0.238 | -0.356 | 0.216
4 | ATACGTAGGTTAGGGTCATTCAGAAAGTAGGGAA | 4.93 | 3.99 | 1.16 | 4.2 | 1.26 | 4.88 | 2.96 | 3.41 | 1.32 | 2.77 | 0.761 | 2.44 | 0.669 | 3.09 | 4.27 | 1.89 | 4.85 | 1.86 | 3.39
5 | ATATGTAGGTTAGGGTGATTCAGAAAGTAGGGAA | 1.37 | 1.32 | 0.569 | 1.83 | 1.47 | 3.62 | 5.4 | 4.45 | 2.06 | 3.62 | 6.7 | 6.39 | 1.41 | 2.93 | 1.04 | 1.31 | 1.3 | 1.25 | 1.38
6 | CTAACTAGGTCAAAGGACAGTGAAAGGCGACGTA | 3.68 | 2.75 | 0.132 | 1.85 | -0.0221 | 5.86 | 10.8 | 9.18 | 9.63 | 10.2 | 8.56 | 8.84 | 1.86 | 1.28 | 1.19 | -0.0818 | 2.41 | 0.599 | 4.07
7 | CGAACTAGGTCACCAGGACAATGAAGAGGTTGGA | 3.54 | 2.55 | 0.00967 | 1.74 | 0.0583 | 5.41 | 8.69 | 6.83 | 4.53 | 6.43 | 7.84 | 9.01 | 1.88 | 1.94 | 1.49 | 0.22 | 2.43 | 0.0185 | 4.21
8 | ATATGTAGGTTAGGGTCATTCAAAAAGTAGGGAA | 4.97 | 4.06 | 1.57 | 4.59 | 1.42 | 5.83 | 7.96 | 7.02 | 4.85 | 6.73 | 6.37 | 6.88 | 2.24 | 2.6 | 4.47 | 2.2 | 5.13 | 2.37 | 3.59
